Compound activity as filed in PubChem BioAssay.
IL1B NFkB pot – enhancers of NFkB p65 translocation in HUVEC – imaging, IL-1B stimulus, high-content imaging, primary screen. HUVEC IL-1B NFkB p65 nuclear translocation imaging. activation, % at 2 µM. hit rate 0.3% among 94,000. AID 819, 2007;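 active means activation above 40%, about the mean plus 3 SD, also judged a hit on visual image review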;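 further: percent activation is computed from the nuclear over cytoplasmic p65 intensity ratio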
IL1B cytotox – cytotoxicity in IL-1B stimulated HUVEC, primary screen, cytotoxicity control for IL-1B NFkB translocation project, imaging, Hoechst nuclear count, IL-1B stimulus; HUVEC cell count loss; cell count reduction, % at 2 µM; hit rate 0.41% among 94,000; AID 845, 2007;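 active means cell count reduction more than 3 SD above the screen-wide mean, cut at about 70% in these data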;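 further: normalized per plate to untreated control cells as the no-loss baseline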
ERa coact pot – enhancers of ERα–SRC-1 coactivator binding, primary screen, biochemical, TR-FRET, ERα LBD, low estradiol. Estrogen receptor (Homo sapiens), P03372. TR-FRET ERalpha-LBD/SRC-Cy5 coactivator binding, 2 h; 100 = basal binding, no effect. coactivator binding (% of control), % at 25.6 µM. hit rate 1.3% among 86,000. AID 639, 2007; in the data active means activity above about 200%;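 further: binding measured in presence of low estradiol as agonist stimulus; 0% = peptide alone without receptor and 100% = receptor with peptide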
Target sequence (P03372 whole entry, looked up, the tested form may be a part): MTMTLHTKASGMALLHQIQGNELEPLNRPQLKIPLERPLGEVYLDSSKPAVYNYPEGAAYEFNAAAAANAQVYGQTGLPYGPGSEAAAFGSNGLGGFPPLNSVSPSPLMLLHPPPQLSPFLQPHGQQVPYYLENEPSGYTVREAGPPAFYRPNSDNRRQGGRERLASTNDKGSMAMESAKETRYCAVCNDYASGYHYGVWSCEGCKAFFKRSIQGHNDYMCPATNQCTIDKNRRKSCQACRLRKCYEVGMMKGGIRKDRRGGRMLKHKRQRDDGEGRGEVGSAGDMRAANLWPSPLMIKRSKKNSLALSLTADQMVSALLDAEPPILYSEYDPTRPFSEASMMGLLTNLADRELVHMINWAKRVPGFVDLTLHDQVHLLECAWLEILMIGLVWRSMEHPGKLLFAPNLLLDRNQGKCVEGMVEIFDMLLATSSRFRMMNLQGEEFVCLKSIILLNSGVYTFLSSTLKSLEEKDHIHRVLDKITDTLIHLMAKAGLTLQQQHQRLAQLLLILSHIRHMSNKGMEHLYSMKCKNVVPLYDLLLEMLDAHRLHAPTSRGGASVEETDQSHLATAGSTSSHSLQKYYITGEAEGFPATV
IL1B NFkB inh – inhibitors of IL-1B driven NFkB p65 nuclear import, primary screen, imaging, HUVEC, IL-1B stimulus, high-content imaging; HUVEC IL-1B NFkB p65 nuclear translocation imaging; inhibition, % at 2 µM; hit rate 0.43% among 94,000; AID 796, 2007;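 active means inhibition above about 30% together with a positive call from visual inspection of the well image, limit read from the data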;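 further: nuclear over cytoplasmic p65 intensity ratio measured by imaging; 0% = IL-1B stimulated DMSO wells and 100% = unstimulated DMSO wells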
ERa coact inh – ERα–SRC-1 coactivator interaction inhibitors, primary screen, biochemical, TR-FRET, ERα LBD, estradiol-bound; inhibition, % at 25.6 µM; TR-FRET ER-alpha LBD / SRC-1 peptide; AID 629, 2007; Estrogen receptor (Homo sapiens), P03372; hit rate 1.7% among 86,000; in the data active means inhibition above about 50%;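 further: 0% = receptor plus peptide control and 100% = peptide only without receptor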
ERb coact inh – inhibitors of ERβ-SRC1 coactivator interaction, primary screen, biochemical, TR-FRET, ERβ LBD, SRC-1 peptide; Estrogen receptor beta (Homo sapiens), Q92731; TR-FRET ER-beta LBD / SRC1-Cy5 peptide binding; receptor agonist-loaded with 1 µM estradiol; inhibition, % at 25.6 µM; hit rate 1.3% among 86,000;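 active means compounds whose percent inhibition of the receptor-coactivator binding signal exceeds about 50% in the single-dose screen, limit read from the data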;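 further: 0% = receptor plus peptide wells without compound and 100% = peptide-only wells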
Numbers without * were called inactive; [ ] = remark or other dose. In the library only some 3.6% were active in any assay of this set; here they are far more common.

For Cc1n[nH]c(C)c1S(=O)(=O)N(CC(=O)Nc1ccc2c(c1)OCCO2)c1ccc(C(C)C)cc1 the results were IL1B NFkB pot 3, IL1B cytotox 5, ERa coact pot 83, IL1B NFkB inh -3, ERa coact inh 42 and ERb coact inh 27.
Cc1cc(C)c(C#N)c(OCC(=O)c2ccccc2)n1 was read as IL1B NFkB pot 2, IL1B cytotox -8, ERa coact pot 108, IL1B NFkB inh -2, ERa coact inh -1 and ERb coact inh -3.
C/C(N)=C(/C#N)C(=O)CSc1nnc(Nc2cccc(C)c2)s1 was read as IL1B NFkB pot -11, IL1B cytotox 26, ERa coact pot 17, IL1B NFkB inh 11, ERa coact inh 91*[fluorescence artefact?] and ERb coact inh 96*[fluorescence artefact?].
Screening Cc1nn(CC(=O)NCc2cccc3ccccc23)c(=O)c2ccccc12 returned IL1B NFkB pot 13, IL1B cytotox 7, ERa coact pot 257*[fluorescence artefact?], IL1B NFkB inh -13, ERa coact inh -27 and ERb coact inh -9.
CCn1c(=O)c2cc(C(=O)Nc3cc(C)on3)sc2c2ccccc21 was read as IL1B NFkB pot 2, IL1B cytotox -18, ERa coact pot 141, IL1B NFkB inh -2, ERa coact inh 54*[fluorescence artefact?] and ERb coact inh 44.
`O=C(Nc1nc2c(s1)CN(Cc1ccccc1)CC2)c1cccc(S(=O)(=O)N2CCc3ccccc32)c1` gave IL1B NFkB pot -7, IL1B cytotox 5, ERa coact pot 500*[fluorescence artefact?], IL1B NFkB inh 7, ERa coact inh -6 and ERb coact inh -4.
For C=CC[n+]1c(-c2ccc(OC)c(OC)c2)csc1NNC(=O)Nc1ccccc1 the results were IL1B NFkB pot 18, IL1B cytotox -30, ERa coact pot 80, IL1B NFkB inh -18, ERa coact inh 0 and ERb coact inh -3.
N#Cc1ccc(NC(=O)c2sc3cc(C(F)(F)F)cnc3c2-c2cccs2)cc1 was read as ERa coact pot 330*[fluorescence artefact?], ERa coact inh 18 and ERb coact inh 17.
For c1ccc(CNc2nc3ccccc3n3cnnc23)nc1 the results were IL1B NFkB pot -16, IL1B cytotox 3, ERa coact pot 114, IL1B NFkB inh 16, ERa coact inh -12 and ERb coact inh -10.
For COc1ccc(Nc2nc(N)nc(COc3ccc(OC)cc3)n2)cc1 the results were IL1B NFkB pot -33, IL1B cytotox -7, ERa coact pot 106, IL1B NFkB inh 33*, ERa coact inh -3 and ERb coact inh -4.
For CCOC(=O)N1CCC(NC(=O)c2cc(C(=O)NC3CCCC3)ccc2CO)CC1 the results were IL1B NFkB pot -61, IL1B cytotox 40, ERa coact pot 106, IL1B NFkB inh 61*, ERa coact inh -6 and ERb coact inh -3.
COc1ccc(OCC(=O)Nc2cccc(-c3nc4ccccc4o3)c2)cc1 was read as IL1B NFkB pot -6, IL1B cytotox -4, ERa coact pot 110, IL1B NFkB inh 6, ERa coact inh 34 and ERb coact inh 20.
`COc1ccccc1NS(=O)(=O)CC12CCC(CC1=O)C2(C)C` (stereo unspecified) gave IL1B NFkB pot -1, IL1B cytotox -25, ERa coact pot 104, IL1B NFkB inh 1, ERa coact inh 4 and ERb coact inh 10.
For CCn1c(SCC(=O)c2ccccc2)nnc1-c1cccs1 the results were IL1B NFkB pot 24, IL1B cytotox 7, ERa coact pot 83, IL1B NFkB inh -24, ERa coact inh 11 and ERb coact inh -10.
Screening O=C(NCC1CCCO1)c1ccc(S(=O)(=O)N2CCC(c3nc4ccc(Cl)cc4[nH]3)CC2)cc1 (stereo unspecified) returned IL1B NFkB pot 40, IL1B cytotox -30, ERa coact pot 95, IL1B NFkB inh -40, ERa coact inh 13 and ERb coact inh 9.
`O=C(OCn1ncc(Br)c(Br)c1=O)c1c(F)cccc1F` gave IL1B NFkB pot -89, IL1B cytotox 32, ERa coact pot 86, IL1B NFkB inh 89*, ERa coact inh 7 and ERb coact inh 2.
Screening CCOC(=O)c1sc(=NC(=O)c2ccc(S(=O)(=O)N3CCOCC3)cc2)n(C)c1C returned ERa coact pot 166, ERa coact inh 8 and ERb coact inh 7.
COc1cccc(NC(=O)CSc2ncnc3c2oc2ccccc23)c1 was read as IL1B NFkB pot 2, IL1B cytotox 11, ERa coact pot 373*[fluorescence artefact?], IL1B NFkB inh -2, ERa coact inh 64*[fluorescence artefact?] and ERb coact inh 57*[fluorescence artefact?].
`COc1cccc(-c2nc(-c3ccccc3)no2)c1` gave IL1B NFkB pot -6, IL1B cytotox 2, ERa coact pot 97, IL1B NFkB inh 6, ERa coact inh 8 and ERb coact inh -14.
For Cc1ccc2nc(SCC(=O)Nc3ccc4sc(C)nc4c3)c(C#N)cc2c1 the results were IL1B NFkB pot 8, IL1B cytotox 2 and IL1B NFkB inh -8.
`CCOC(=O)c1cnn(-c2nc(C)nc3sc4c(c23)CCC4)c1N` gave ERa coact pot 119, ERa coact inh 20 and ERb coact inh 6.
For Cc1ccc(-c2cc(N)n(-c3ccccc3)n2)cc1 the results were IL1B NFkB pot -67, IL1B cytotox -18, ERa coact pot 113, IL1B NFkB inh 67*, ERa coact inh -1 and ERb coact inh -5.
Screening O=C(OCC(=O)c1ccc([N+](=O)[O-])cc1)/C(=C\c1ccc(Cl)cc1)NC(=O)c1ccccc1 returned IL1B NFkB pot -18, IL1B cytotox -26 and IL1B NFkB inh 18.
For Cc1nnc(NC(=O)Cc2cccs2)s1 the results were IL1B NFkB pot -7, IL1B cytotox 16, ERa coact pot 50, IL1B NFkB inh 7, ERa coact inh 74* and ERb coact inh 73*[fluorescence artefact?].
CN(C)C(=O)Cn1c(SCC(=O)N2CCCc3ccccc32)nc2ccccc21 was read as IL1B NFkB pot 1, IL1B cytotox 26, ERa coact pot 829*[fluorescence artefact?], IL1B NFkB inh -1, ERa coact inh 21 and ERb coact inh -14.
`O=C(CSc1ccc2ccccc2c1)Nn1cnnc1` gave IL1B NFkB pot 50*, IL1B cytotox 7, ERa coact pot 100, IL1B NFkB inh -50, ERa coact inh -6 and ERb coact inh -2.
Screening COc1ccc(-c2nc(SCC(=O)Nc3cc(C)on3)n[nH]2)cc1 returned IL1B NFkB pot 19, IL1B cytotox 4 and IL1B NFkB inh -19.
`Cn1cc(C(=O)NCCc2ccccc2)c(=O)c2cc(S(=O)(=O)N3CCOCC3)ccc21` gave ERa coact pot 114, ERa coact inh -3 and ERb coact inh -8.
